Compound activity: PubChem BioAssay, National Center for Advancing Translational Sciences (NCATS)
HCV inhibitor = HCV inhibition; Potency, µM (series often up to 41.8 µM), for inactives: at the top dose activity change, negative = inhibition, hits mostly inhibitors; Huh7.5.1 HCVcc-Cre infection, luciferase reporter, 44 h; 3.4% of 340,000 active; also: potency is read from the fitted curve at half-maximal effect
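Antiviral activity was scored by luciferase reporter output from cells infected with HCVcc-Cre (~0.5 moi) in presence of compound, 44 h infection period, cells seeded 1,000/well 4 h prior.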
Pf growth 48h = P. falciparum growth inhibition at 48 hours (one generation) | P. falciparum luciferase growth in erythrocytes, 48 h | Potency, µM (series often up to 28.7 µM), without a hit: at the top dose activity change, negative = inhibition, most hits filed as inhibitors | 5.9% of 310,000 active | AID 504832; also: potency is read from the fitted curve at half-maximal effect
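A one-generation exposure of luciferase-tagged malaria parasites in RPMI 1640/Albumax erythrocyte culture, 37 C and 5% CO2. Inhibition is inferred from decreased luminescence after adding detection reagent.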
HCMV antiviral = human cytomegalovirus inhibition; HFF cells, HCMV-luciferase reporter, 72 h; stronger effect = lower value; activity change, negative = inhibition, % at 57.5 µM; 4.5% of 410,000 active; in the data active = activity change below about -60%; inconclusive = no clear call, values can overlap the other calls; inactive = above about -39%
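Cell-based, HFFs, 1000 cells/well, 16 h 37C; cpds in DMSO + HCMV-luc, MOI 1 PFU/cell; 72 h 37C; OneGlo luminescence after 5 min RT; norm. to buffer vs Salinomycin 10uM.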
Pf growth 96h = P. falciparum growth inhibition at 96 hour, primary screen for plastid delayed-death inhibitors | AID 504834 | 6.9% of 320,000 active | Potency, µM (titrated, usually from 28.7 µM), without a hit: top-dose activity change, negative = inhibition, usual class: inhibitors | P. falciparum luciferase reporter growth, 96 h; also: potency is read from the fitted curve at half-maximal effect
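96 h incubation, 37 C, 5% CO2, of luciferase-reporter P. falciparum-infected RBCs (2% hematocrit, 0.05% parasitemia final) with test compounds; endpoint luminescence.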
An asterisk follows results filed as active; u = inconclusive; x = not tested or not shown; ! = a repeat was not active; [ ] = remark or other dose. Shown are actives, neighbours in structure and some others; about 13% of the full set was active somewhere. Unless noted, calls follow the shape of the dose curve; as a rule, active = well fitted inhibition curve with a large enough effect; inconclusive = small, poorly fitted or top-dose-only effect, or another doubt; inactive = no such curve, though single readings can be large or run the other way. % is scaled to controls: 0 for no effect and ±100 for the full control effect.

SMILES	HCV inhibitor	Pf growth 48h	HCMV antiviral	Pf growth 96h
CN(C)S(=O)(=O)c1cccc(NC(=O)c2ccc(COc3ccccc3)cc2)c1	10µM*	u	x	u
O=C(/C=C/c1ccc(S(=O)(=O)NCc2ccco2)cc1)N1CCN(c2ccccc2)CC1	u	u	u	3.7µM*
COCCNC(=O)c1ccc2c(=O)n(Cc3ccco3)c(SCC(=O)NC3CCCCC3)nc2c1	u	0%	0	u
COc1ccc(CCNC(=O)CSc2cc(=O)n(C)c3ccccc23)cc1OC	x	x	6	x
COc1ccccc1-c1nc(SCC(=O)c2ccc(Cl)cc2)n[nH]1	x	x	-11	x
O=C(O)c1cccc(N2C(=O)C3CC=C(Cl)CC3C2=O)c1 (centres undefined)	6%	x	-2	10µM*
CCN(CC)C(=O)c1ccc(NC(=O)c2cn(-c3ccccc3)nc2-c2ccc(OC)cc2)cc1	x	u	24	7.4µM*
Cc1ccc(S(=O)(=O)N(C(=O)c2ccncc2)c2ccc(OC(=O)c3ccncc3)c3ccccc23)c(C)c1	u	x	x	9.3µM*
CCOC(=O)c1c(C)[nH]c(C)c1S(=O)(=O)NCC(=O)Nc1ccc(C)c(N(C)C)c1	x	x	0	x
Cc1ccccc1NC(=O)CSc1nc2ccc(NC(=O)c3ccccc3)cc2s1	x	x	-5	x
CC1CSc2n(-c3cccc(C(F)(F)F)c3)cc(-c3ccccc3)[n+]21 (centres undefined)	u	1.9µM*	-7	u
CC(C)(C)OC(=O)NCCCC[C@H](NC(=O)c1nc[nH]c1C(=O)NC1CCN(C(=O)OC(C)(C)C)CC1)C(=O)OC(C)(C)C	u	2.1µM*	45	2.3µM*
CN1/C(=C\C(=O)COC(=O)c2ccc(O)c(O)c2)C(C)(C)c2ccccc21	u	-11%	-79*	11%
Cc1cccc(-n2ncc3c2CCCC3NC(=O)C2CCOCC2)c1C (centres undefined)	22µM*	-15%	-38	-15%
CCc1nc2ccccc2nc1N1CCN(S(=O)(=O)c2ccccc2)CC1	5%	u	-68*	15µM*
CSc1ccc(CSCC(=O)N2CCN(S(=O)(=O)c3ccc(C)cc3C)CC2)cc1	8.9µM*	12µM*	-20	-59%
CC(C)C(=O)N1CCN(c2ccc(NC(=O)c3ccc([N+](=O)[O-])o3)cc2)CC1	u	4.7µM*	-98*	22%
CCN(Cc1ccccc1)C(=O)C1CCN(S(=O)(=O)c2ccc3c(c2)OCCO3)CC1	1%	u	7	13µM*
COc1ccc(C2=C(C(C)=O)Sc3nnc(-c4ccc(Cl)cc4)n3N2C(C)=O)cc1OC	x	x	-21	x
COc1ccc2c(c1)sc(=NC(=O)CS(=O)(=O)c1ccc(F)cc1)n2C	u	9.3µM*	-73*	4.1µM*
CC(=O)N[C@H](C(=O)N[C@@H](C)C(=O)N[C@H](C#N)CC(=O)O)C(C)C	x	5%	x	0%
Cc1ccc(S(=O)(=O)Cn2nnnc2C(C)N2CCN(C(=O)c3ccco3)CC2)cc1 (centres undefined)	17%	10µM*	-37	5.2µM*
COc1cc(NC(=O)c2cc([N+](=O)[O-])ccc2NC(=O)CNC2CCCCC2C)cc(OC)c1 (centres undefined)	6.3µM*	0.41µM*	-3	36%
O=C(CC(=O)c1ccccc1O)c1cccc(F)c1	-11%	u	x	u
CCOC(=O)C1CCCN(C(=O)c2ccccc2NC(=O)C2=C(C)OCCS2)C1 (centres undefined)	9%	u	-9	4.1µM*
SMILES	HCV inhibitor	Pf growth 48h	HCMV antiviral	Pf growth 96h
O=C(N/N=C/c1ccc2c(c1)OCO2)c1ccc2c(c1)OCO2	-9%	15%	12	96%
CCCN1CCN(CCCNC(=O)c2cc3c(s2)-c2c(C)cccc2OC3)CC1	2.5µM*	u	-70*!	29%
CCOC(=O)CN(Cc1ccccc1)C(C(=O)NC1CCCCC1)c1ccc(OC)cc1 (centres undefined)	x	x	2	x
CC1CN(C)C(C)C/C1=N/Oc1ccccc1[N+](=O)[O-] (centres undefined)	u	31%	-23	95%
COc1cc(NC(=O)c2ccc(-n3cnc4cccnc43)cc2)cc(OC)c1	x	x	-11	x
COC(=O)C1=C(C)N(Cc2ccccc2C(F)(F)F)C(=NCc2ccc(C(F)(F)F)cc2)NC1c1cccc(Cl)c1 (centres undefined)	x	x	-26	x
Cc1ccc(C(=O)Nc2ccc3c(c2)N(C)C(=O)c2ccccc2S3)cc1F	x	x	-91*	x
Cc1nn(C)c(C)c1S(=O)(=O)N(CC(=O)Nc1ccc(F)cc1F)c1ccc(C(C)C)cc1	x	x	-9	x
CC(=O)Nc1ccc(NC(=O)CC(C)n2ccc(C)n2)cc1 (centres undefined)	x	x	-11	x
COCc1ccc(O)c2ncccc12	5.6µM*	x	-94*	u
COc1ccc(CCNC(=O)Cn2nnc(-c3ccc(N(C)C)cc3)n2)cc1OC	u	24%	-2	4.1µM*
CCc1nc2ccc(Br)cc2c(=O)n1-c1ccccc1C(F)(F)F	u	x	6	x
COc1cc(OC)c2c(C)c(CC(=O)N3CCCCC3)c(=O)oc2c1	x	x	-7	x
COC(=O)Cc1c(C)nc2nc(NCc3ccc(Br)cc3)[nH]n2c1=O	x	x	12	x
COc1ccccc1CNC(=O)CSCc1nc(-c2ccc(OC)c(OC)c2)oc1C	x	x	-12	x
Cc1ccc(NC(=O)CSc2cn(CC(=O)N3CCOCC3)c3ccccc23)cc1Cl	x	x	-34	x
NC(=O)CSc1nnnn1-c1cccc(O)c1	x	x	98	x
COCCn1c(C)cc(C(=O)CSc2nnc(-c3cccnc3)n2-c2ccccc2F)c1C	10%	10µM*	-27	-27%
O=C(NCc1ccc(Cl)cc1)C1CCN(S(=O)(=O)c2ccc(N3CCCC3=O)cc2)CC1	11µM*	-18%	u	13µM*
O=C(Nc1cccc(C(F)(F)F)c1)N1CC2CCCN2c2ccccc21 (centres undefined)	x	x	-2	x
COc1ccccc1N(CC(=O)NCCSCc1ccccc1)S(C)(=O)=O	3%	-2%[0.00184 µM]	2	u
CC1(C)OC(=O)C2=C(C[C@@H](C3CCCCC3)O[C@@H]2c2ccc(F)cc2)O1	x	x	-10	x
CCOc1cccc2cc(C(=O)N3CCOCC3)c(=O)oc12	-1%	16%	14	12µM*
CCOC(=O)C1=C(CN2CCN(c3ccccc3)CC2)NC(=O)NC1c1ccc(C)cc1 (centres undefined)	x	x	2	x
CCOc1ccccc1NC(=O)c1ccc(Cl)c(NC(=O)CC(c2ccccc2)c2ccccc2)c1	6%	u	-36	9.3µM*
SMILES	HCV inhibitor	Pf growth 48h	HCMV antiviral	Pf growth 96h
COC(=O)c1cccc(Cn2c(Cl)c(/C=N/NC(=O)c3ccccc3Cl)sc2=O)c1	u	u	9	4.7µM*
CCOC(=O)CN(C(=O)COc1nc(-c2ccccc2)cc(C)c1C#N)c1cccc(OC)c1	u	7.4µM*	-28	12µM*
CCOC(=O)C1CCC(CN(Cc2c(Cl)cccc2Cl)S(=O)(=O)c2ccc(F)c(C)c2)CC1 (centres undefined)	x	x	-26	x
CCc1ccc(CNC(=O)CCc2c(C)nn(-c3ccc(N4CCCCC4)nn3)c2C)cc1	x	x	-11	x
Cc1ccc2c(c1)N(CC(=O)NCCCc1ccccc1)C(=O)c1cccnc1O2	-22%	0%	-62*	51%
CCOC(=O)c1c(C)n(C)c2cc(Br)c(C(=O)OC)cc12	10µM*	18%	11	4%
COc1ccc(/C=C/c2cc(-c3ccc(C)cc3)o[n+]2C)cc1	u	u	-104*	0.15µM*
O=c1[nH]c(=S)[nH]c(O)c1N=Nc1ccc(SC(F)F)cc1	1%	0%	-61*	2%
